Test results as given in PubChem BioAssay (EPA / NIEHS).
Active and inactive are the calls of the source. How the source made its calls: active means hit-call score of the fitted dose curve at least 0.9, where 1 is the maximum; inactive means score below 0.9.

Tests used:
Details in all cases: mRNA level, 48 h; actives raise or lower the signal
[1] = read-out: adenosine kinase (ADK) gene, ADK (gene 132); assay: LTEA_HepaRG_ADK: Life Technologies and Expression Analysis (LTEA) Assay for adenosine kinase (ADK) gene using HepaRG (AID 2283471)
In short: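 Differentiated HepaRG cells dosed 48 h in serum-free induction medium, 0.5% DMSO vehicle, eight half-log concentrations from 100 uM, in duplicate. ADK mRNA by TaqMan qRT-PCR normalised to ACTB, GAPDH, POLR2A; bidirectional fit versus DMSO.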

BCL2L11 (gene 10018) = assay: LTEA_HepaRG_BCL2L11: Life Technologies and Expression Analysis (LTEA) Assay for Bcl-2 (BCL2L11) gene using HepaRG (AID 2283473)
In short: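 Human hepatic HepaRG cultures are treated 48 h with test chemicals (maximum 100 uM, 0.5% DMSO vehicle). Expression of BCL2L11 is measured by qRT-PCR against ACTB, GAPDH and POLR2A, with activity in either direction scored relative to vehicle.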

[2] = read-out: Apolipoprotein A-V (APOA5) gene, APOA5 (gene 116519); assay: LTEA_HepaRG_APOA5: Life Technologies and Expression Analysis (LTEA) Assay for Apolipoprotein A-V (APOA5) gene using HepaRG (AID 2283474)
In short: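 Concentration-response of APOA5 expression in HepaRG: eight half-log doses to 100 uM, 48 h, qRT-PCR normalized to ACTB/GAPDH/POLR2A, bidirectional fitting with 0.5% DMSO as baseline.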

[3] = read-out: Apoptosis regulator Bcl-2 (Homo sapiens) (UniProt P10415); assay: LTEA_HepaRG_BCL2: Life Technologies and Expression Analysis (LTEA) Assay for Bcl-2 gene using HepaRG (AID 2283475)
In short: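 Differentiated human HepaRG cells in serum-free induction medium exposed 48 h, in duplicate, to 8-point half-log series from 100 uM in 0.5% DMSO. BCL2 mRNA by qRT-PCR (TaqMan/Fluidigm), normalized to ACTB, GAPDH, POLR2A; bidirectional fit against DMSO.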

[4] = read-out: Bcl-2 (BID) gene, BID (gene 637); assay: LTEA_HepaRG_BID: Life Technologies and Expression Analysis (LTEA) Assay for Bcl-2 (BID) gene using HepaRG (AID 2283476)
In short: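 Gene expression by qRT-PCR in HepaRG cells after 48 h exposure, duplicate wells, eight half-log concentrations topping at 100 uM in 0.5% DMSO. Normalized to ACTB, GAPDH, POLR2A; bidirectional fitting relative to DMSO.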

Caspase-3 (Homo sapiens) = Caspase-3 (Homo sapiens) (UniProt P42574); assay: LTEA_HepaRG_CASP3: Life Technologies and Expression Analysis (LTEA) Assay for cysteine-aspartic acid protease (CASP3) using HepaRG (AID 2283477)
In short: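 Transcript-level assay: CASP3 mRNA in human HepaRG after 48 h treatment, eight half-log concentrations from 100 uM in 0.5% DMSO, quantified by qRT-PCR.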

[5] = read-out: Cytochrome P450 (CYP24A1), CYP24A1 (gene 1591); assay: LTEA_HepaRG_CYP24A1: Life Technologies and Expression Analysis (LTEA) Assay for Cytochrome P450 (CYP24A1) using HepaRG (AID 2283478)
In short: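 Gene expression of CYP24A1 by TaqMan qRT-PCR in HepaRG after 48 h treatment, highest concentration 100 uM; activity fitted in both directions relative to DMSO vehicle.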

[6] = read-out: Cytochrome P450 (CYP1A2), CYP1A2 (gene 1544); assay: LTEA_HepaRG_CYP1A2: Life Technologies and Expression Analysis (LTEA) Assay for Cytochrome P450 (CYP1A2) using HepaRG (AID 2283479)
In short: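 In duplicate wells, HepaRG cultures maintained in 0.5% DMSO were treated 48 h across an 8-point, half-log series topping at 100 uM; phenobarbital (1 mM) served as induction control. Expression was read by qRT-PCR.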

[7] = read-out: cysteine-aspartic acid protease (CASP8), CASP8 (gene 841); assay: LTEA_HepaRG_CASP8: Life Technologies and Expression Analysis (LTEA) Assay for cysteine-aspartic acid protease (CASP8) using HepaRG (AID 2283480)
In short: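 HepaRG, 48 h exposure, duplicate wells; 8 conc, half-log from 100 uM, 0.5% DMSO. Serum-free induction medium. CASP8 mRNA by TaqMan qRT-PCR, norm. ACTB/GAPDH/POLR2A; gain/loss fitted vs DMSO.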

[8] = read-out: Cytochrome P450 (CYP2B6), CYP2B6 (gene 1555); assay: LTEA_HepaRG_CYP2B6: Life Technologies and Expression Analysis (LTEA) Assay for Cytochrome P450 (CYP2B6) using HepaRG (AID 2283481)
In short: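 Human HepaRG, 48 h dosing, 0.5% DMSO vehicle, top dose 100 uM. CYP2B6 transcript by qRT-PCR, housekeeping-normalized, bidirectional curve fit.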

[9] = read-out: Cytochrome P450 2C19 (Homo sapiens) (UniProt P33261); assay: LTEA_HepaRG_CYP2C19: Life Technologies and Expression Analysis (LTEA) Assay for CYP2C19 using HepaRG (AID 2283482)
In short: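 Endpoint: CYP2C19 mRNA change, bidirectional fit vs 0.5% DMSO. Cells: HepaRG, 48 h exposure, eight-point series topping at 100 uM. Quantitation: qRT-PCR normalized to ACTB, GAPDH, POLR2A.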

CYP2C8 (gene 1558) = assay: LTEA_HepaRG_CYP2C8: Life Technologies and Expression Analysis (LTEA) Assay for CYP2C8 using HepaRG (AID 2283483)
In short: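 CYP2C8 mRNA induction or loss, by qRT-PCR normalized to ACTB/GAPDH/POLR2A, is read in HepaRG cells after 48 h treatment. Concentrations run from 100 uM down in half-log dilutions, with 0.5% DMSO as vehicle and baseline.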

CYP2C9 (gene 1559) = assay: LTEA_HepaRG_CYP2C9: Life Technologies and Expression Analysis (LTEA) Assay for CYP2C9 using HepaRG (AID 2283484)
In short: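 Cells plated 48 h, switched to serum-free induction medium, then treated in duplicate for 48 h at eight concentrations (max 100 uM, 0.5% DMSO). RNA then analysed by qRT-PCR for CYP2C9; curves fitted in both directions relative to DMSO.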

CYP2E1 (gene 1571) = assay: LTEA_HepaRG_CYP2E1: Life Technologies and Expression Analysis (LTEA) Assay for CYP2E1 using HepaRG (AID 2283485)
In short: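 HepaRG cells, plated 48 h, then exposed 48 h in serum-free induction medium to eight half-log concentrations from 100 uM in 0.5% DMSO, duplicate. CYP2E1 mRNA by qRT-PCR, normalized to ACTB/GAPDH/POLR2A; bidirectional fit versus DMSO.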

CYP4A11 (gene 1579) = assay: LTEA_HepaRG_CYP4A11: Life Technologies and Expression Analysis (LTEA) Assay for CYP4A11 using HepaRG (AID 2283486)
In short: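 Human hepatic HepaRG cultures receive duplicate 48 h exposures across a concentration-response series topping at 100 uM. Expression changes in CYP4A11 are measured by qRT-PCR relative to DMSO controls.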

[10] = read-out: Cytochrome P450 3A4 (Homo sapiens) (UniProt P08684); assay: LTEA_HepaRG_CYP3A4: Life Technologies and Expression Analysis (LTEA) Assay for CYP3A4 using HepaRG (AID 2283487)
In short: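 Differentiated HepaRG cells in serum-free induction medium exposed in duplicate for 48 h to 8 half-log concentrations up to 100 uM in 0.5% DMSO. CYP3A4 mRNA measured by qRT-PCR normalized to ACTB, GAPDH and POLR2A; bidirectional fit versus DMSO.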

[11] = read-out: Early growth response protein 1 (EGR1) transcription factor, EGR1 (gene 1958); assay: LTEA_HepaRG_EGR1: Life Technologies and Expression Analysis (LTEA) Assay for Early growth response protein 1 (EGR1) transcription factor using HepaRG (AID 2283490)
In short: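 Read-out is EGR1 mRNA level by qRT-PCR, normalized to three housekeeping genes and analysed for gain or loss of signal against 0.5% DMSO. Source cells: human HepaRG, treated 48 h at up to 100 uM in half-log dilutions.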

[12] = read-out: DNA damage-inducible transcript 3 (DDIT3), DDIT3 (gene 1649); assay: LTEA_HepaRG_DDIT3: Life Technologies and Expression Analysis (LTEA) Assay for DNA damage-inducible transcript 3 (DDIT3) using HepaRG (AID 2283488)
In short: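 HepaRG cells, 48 h after plating, exposed 48 h in serum-free induction medium to 8 half-log concentrations up to 100 uM in 0.5% DMSO, in duplicate. DDIT3 mRNA measured by TaqMan qRT-PCR, normalized to ACTB, GAPDH and POLR2A. Fitted bidirectionally against DMSO.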

Measured: AC50

Apoptosis regulator Bcl-2 (Homo sapiens), sequence (P10415 whole entry, looked up): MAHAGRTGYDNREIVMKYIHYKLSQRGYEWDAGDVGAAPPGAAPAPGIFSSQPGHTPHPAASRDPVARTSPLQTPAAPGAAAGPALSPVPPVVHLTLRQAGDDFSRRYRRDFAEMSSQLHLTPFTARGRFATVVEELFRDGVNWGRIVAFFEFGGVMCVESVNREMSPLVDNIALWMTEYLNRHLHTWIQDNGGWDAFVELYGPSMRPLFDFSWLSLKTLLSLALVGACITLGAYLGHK
Cytochrome P450 2C19 (Homo sapiens), sequence (P33261 whole entry, looked up): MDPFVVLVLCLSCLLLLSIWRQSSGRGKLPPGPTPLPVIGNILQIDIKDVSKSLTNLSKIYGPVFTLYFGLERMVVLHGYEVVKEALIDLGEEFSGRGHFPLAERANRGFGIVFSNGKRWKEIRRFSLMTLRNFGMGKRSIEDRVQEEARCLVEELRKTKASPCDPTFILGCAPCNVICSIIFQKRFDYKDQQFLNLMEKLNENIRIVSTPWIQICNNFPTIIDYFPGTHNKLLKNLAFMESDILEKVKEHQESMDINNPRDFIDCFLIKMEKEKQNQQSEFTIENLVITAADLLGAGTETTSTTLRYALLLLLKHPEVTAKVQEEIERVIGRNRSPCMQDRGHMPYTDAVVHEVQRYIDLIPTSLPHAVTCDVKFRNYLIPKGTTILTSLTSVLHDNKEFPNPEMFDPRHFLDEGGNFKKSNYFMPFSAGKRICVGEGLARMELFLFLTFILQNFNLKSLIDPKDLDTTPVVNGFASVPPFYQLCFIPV
Cytochrome P450 3A4 (Homo sapiens), sequence (P08684 whole entry, looked up): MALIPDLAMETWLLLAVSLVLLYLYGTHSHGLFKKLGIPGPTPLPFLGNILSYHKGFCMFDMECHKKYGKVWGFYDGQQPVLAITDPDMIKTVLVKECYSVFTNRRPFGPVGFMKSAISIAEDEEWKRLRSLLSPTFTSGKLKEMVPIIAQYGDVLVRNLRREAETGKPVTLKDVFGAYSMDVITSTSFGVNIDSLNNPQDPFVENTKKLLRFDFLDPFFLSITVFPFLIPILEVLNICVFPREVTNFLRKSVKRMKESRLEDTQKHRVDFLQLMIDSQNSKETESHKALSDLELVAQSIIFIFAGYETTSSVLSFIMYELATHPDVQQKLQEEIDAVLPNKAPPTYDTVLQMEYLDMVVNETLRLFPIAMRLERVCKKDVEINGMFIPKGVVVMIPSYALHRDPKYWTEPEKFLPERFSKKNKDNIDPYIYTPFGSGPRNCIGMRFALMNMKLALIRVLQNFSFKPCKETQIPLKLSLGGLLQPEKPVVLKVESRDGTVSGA
Caspase-3 (Homo sapiens), sequence (P42574 whole entry, looked up): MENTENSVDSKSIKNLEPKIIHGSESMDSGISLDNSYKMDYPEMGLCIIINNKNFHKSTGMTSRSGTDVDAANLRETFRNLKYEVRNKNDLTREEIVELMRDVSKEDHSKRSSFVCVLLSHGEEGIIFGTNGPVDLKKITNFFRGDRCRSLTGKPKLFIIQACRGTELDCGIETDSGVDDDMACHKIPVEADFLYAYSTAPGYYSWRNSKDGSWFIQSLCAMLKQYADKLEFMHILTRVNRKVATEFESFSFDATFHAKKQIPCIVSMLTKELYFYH

CC(Cc1ccc(OCC(=O)O)cc1)NCC(O)c1csc(C(F)(F)F)n1 (stereo unspecified)
active: [3] 0.125 µM | [5] 0.00316 µM | [6] 0.0181 µM
not listed: [12]
inactive: all other assays above

CCOP(=S)(Oc1ccc([N+](=O)[O-])cc1)c1ccccc1 (stereo unspecified)
active: [6] 24.2 µM | [8] 1.05 µM | [9] 6.06 µM | CYP2C8 (gene 1558) 2.42 µM | CYP2E1 (gene 1571) 37.3 µM | CYP4A11 (gene 1579) 10.8 µM | [10] 4.84 µM
inactive: all other assays above

Cc1ccc([N+](=O)[O-])cc1C
inactive: all assays above

Cc1ccc(O)cc1C
inactive: [1] | BCL2L11 (gene 10018) | [2] | [3] | [4] | Caspase-3 (Homo sapiens) | [7] | [12] | [11]

CCC(C)(C)c1ccc(O)cc1
inactive: all assays above

CCCCCCCc1ccc(O)cc1
inactive: all assays above

O=P(Oc1ccccc1)(Oc1ccccc1)Oc1ccccc1
active: [2] 50 µM | [3] 80.4 µM | [6] 27.4 µM | [8] 1.23 µM | [9] 2.95 µM | CYP2C8 (gene 1558) 12.4 µM | CYP2E1 (gene 1571) 26.2 µM | [10] 3.44 µM | [12] 75.4 µM
inactive: [1] | BCL2L11 (gene 10018) | [4] | Caspase-3 (Homo sapiens) | [5] | [7] | CYP2C9 (gene 1559) | [11]

CCOP(=S)(OCC)SCSCC
active: [8] 4.47 µM | [9] 11.2 µM | [10] 13.9 µM
inactive: all other assays above

CCCN(CCC)c1c([N+](=O)[O-])cc(C(C)C)cc1[N+](=O)[O-]
inactive: [1] | [3] | Caspase-3 (Homo sapiens) | [5] | [7] | [12] | [11]
active: BCL2L11 (gene 10018) 0.106 µM | [2] 0.123 µM | [4] 0.119 µM | [6] 27.3 µM | [8] 9.38 µM | [9] 9.77 µM | CYP2C8 (gene 1558) 13.2 µM | CYP2C9 (gene 1559) 12.7 µM | CYP2E1 (gene 1571) 67 µM | CYP4A11 (gene 1579) 81.2 µM

O=[N+]([O-])c1ccc(Cl)c(Cl)c1
active: [6] 1.36 µM
inactive: all other assays above

CCCCN(CCCC)SN(C)C(=O)Oc1cccc2c1OC(C)(C)C2
active: [8] 6.66 µM | [9] 16.7 µM | CYP2E1 (gene 1571) 41.5 µM | [10] 8.27 µM
inactive: all other assays above
